From PubChem BioAssay AID1159580 (chemical genetic matrix, 2015)
About 2,000 (36%) of roughly 5,500 compounds were called active. About 18% were inconclusive and are not listed. No stated cut-off is given here; in the data, active means normalized growth mostly below about 0.91 (no sharp cut-off); inconclusive means no clear call, values can overlap the other calls; inactive means mostly above about 0.92. This is one part of the list.

Assay: chemical genetic growth profiling, strain panel (AID 1159580);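 further: tested at 20 µM; growth read once vehicle control cultures reached saturation at 30 °C; 1 = growth at the plate median or of vehicle wells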
Conditions: growth OD
[1] = S. cerevisiae deletion strains, locus YAL013W, strain DEP1, stronger effect = lower value
[2] = S. cerevisiae deletion strains, locus YBR229C, strain ROT2, stronger effect = lower value
[3] = S. cerevisiae deletion strains, locus YDL101C, strain DUN1, stronger effect = lower value
[4] = S. cerevisiae deletion strains, locus YDL134C, strain PPH21, stronger effect = lower value
[5] = S. cerevisiae deletion strains, locus YDR150W, strain NUM1, stronger effect = lower value
[6] = S. cerevisiae deletion strains, locus YEL061C, strain CIN8, stronger effect = lower value
[7] = S. cerevisiae deletion strains, locus YGR078C, strain PAC10, stronger effect = lower value
[8] = S. cerevisiae deletion strains, locus YHR030C, strain SLT2, stronger effect = lower value
[9] = S. cerevisiae deletion strains, locus YHR087W, strain rtc3, stronger effect = lower value
[10] = S. cerevisiae deletion strains, locus YJR043C, strain POL32, stronger effect = lower value
[11] = S. cerevisiae deletion strains, locus YJR075W, strain HOC1, stronger effect = lower value
[12] = S. cerevisiae deletion strains, locus YLR039C, strain RIC1, stronger effect = lower value
[13] = S. cerevisiae deletion strains, locus YLR058C, strain SHM2 (second series), stronger effect = lower value
[14] = S. cerevisiae deletion strains, locus YLR085C, strain ARP6, stronger effect = lower value
[15] = S. cerevisiae deletion strains, locus YLR262C, strain YPT6, stronger effect = lower value
[16] = S. cerevisiae deletion strains, locus YML094W, strain GIM5, stronger effect = lower value
[17] = S. cerevisiae deletion strains, locus YMR219W, strain ESC1, stronger effect = lower value
[18] = S. cerevisiae deletion strains, locus YMR263W, strain SAP30, stronger effect = lower value
[19] = S. cerevisiae deletion strains, locus YNL153C, strain GIM3, stronger effect = lower value
[20] = S. cerevisiae deletion strains, locus YNL298W, strain CLA4 (second series), stronger effect = lower value
[21] = S. cerevisiae deletion strains, locus YNL322C, strain KRE1, stronger effect = lower value
[22] = S. cerevisiae deletion strains, locus YNR030W, strain Alg12, stronger effect = lower value
[23] = S. cerevisiae deletion strains, locus YPL055C, strain LGE1, stronger effect = lower value
[24] = S. cerevisiae deletion strains, locus YPL241C, strain CIN2, stronger effect = lower value
[25] = S. cerevisiae deletion strains, locus YPR135W, strain CTF4, stronger effect = lower value

Measured: normalized growth

O=C(Nc1cc2cc([N+](=O)[O-])ccc2oc1=O)c1c(F)cccc1F
inactive: [1] 1.02 | [2] 1.02 | S. cerevisiae deletion strains, locus YCL061C, strain MRC1, stronger effect = lower value 0.989 | [3] 0.98 | [4] 1.01 | [5] 0.96 | [6] 1.01 | [7] 1 | [8] 0.994 | [9] 1.09 | S. cerevisiae deletion strains, locus YJL187C, strain SWE1, stronger effect = lower value 1.03 | [10] 0.999 | [11] 1.02 | [12] 1.07 | [13] 1.04 | [14] 1.07 | [15] 1.07 | [16] 1.05 | [17] 1.03 | [18] 0.936 | S. cerevisiae deletion strains, locus YNL128W, strain TEP1, stronger effect = lower value 1.01 | [19] 1.02 | [20] 1.02 | [21] 1.01 | [22] 1.04 | S. cerevisiae deletion strains, locus YOL006C, strain TOP1, stronger effect = lower value 1 | [23] 1.03 | [24] 1.02 | [25] 1.01

CCN(CC)c1ccc(NC(=O)c2c(F)cccc2F)c(N(CC)CC)n1
active: S. cerevisiae deletion strains, locus YMR307W, strain GAS1, stronger effect = lower value 0.574
inactive: [1] 0.986 | [2] 0.98 | [3] 0.955 | [4] 0.993 | [5] 0.99 | [6] 0.964 | [7] 0.98 | [8] 0.698 | [9] 0.952 | [10] 0.99 | [11] 0.954 | [12] 0.815 | [13] 1 | [14] 0.91 | [15] 0.863 | [16] 0.953 | [17] 0.997 | [18] 1 | [19] 0.991 | [20] 0.935 | [21] 0.987 | [22] 0.942 | [23] 0.963 | [24] 1.05 | [25] 0.8 | S. cerevisiae strains, strain wild type, stronger effect = lower value 0.988
